In PubChem BioAssay AID1159580 (chemical genetic matrix, 2015):
In all, about 5,500 compounds went through this assay and about 2,000 (36%) were called active. Inconclusive results (about 18%) are left out. No stated cut-off is given here; in the data, active means normalized growth mostly below about 0.91 (no sharp cut-off); inconclusive means no clear call, values can overlap the other calls; inactive means mostly above about 0.92. The list shows a part of the results.

Experiment: chemical genetic growth profiling, strain panel (AID 1159580);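 further: tested at 20 µM; growth read once vehicle control cultures reached saturation at 30 °C; 1 = growth at the plate median or of vehicle wells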
Details: S. cerevisiae deletion strains, growth OD

Measured: normalized growth

COc1cc2c(cc1OC)[C@@H](c1ccccc1)CN(C)CC2
inactive: locus YAL040C, strain CLN3, stronger effect = lower value 1 | locus YCL061C, strain MRC1 (second series), stronger effect = lower value 1.01 | locus YDR363W, strain ESC2, stronger effect = lower value 1.01 | locus YER002W, strain NOP16, stronger effect = lower value 1 | locus YGR078C, strain PAC10, stronger effect = lower value 1.01 | locus YJR075W, strain HOC1, stronger effect = lower value 1.01 | locus YMR263W, strain SAP30, stronger effect = lower value 1.01 | locus YMR307W, strain GAS1, stronger effect = lower value 1.01 | locus YNL128W, strain TEP1, stronger effect = lower value 1.01 | locus YNL153C, strain GIM3, stronger effect = lower value 1.04 | locus YNL175C, strain NOP13, stronger effect = lower value 1 | locus YNL197C, strain WHI3, stronger effect = lower value 1 | locus YNL224C, strain SQS1, stronger effect = lower value 1 | locus YNL322C, strain KRE1, stronger effect = lower value 1.01 | locus YOR083W, strain WHI5 (second series), stronger effect = lower value 1.02 | locus YPL055C, strain LGE1, stronger effect = lower value 0.995 | locus YPL241C, strain CIN2, stronger effect = lower value 1.01

COC1=CC(=O)C(C(=O)c2ccccc2)=CC1=O
inactive: locus YAL021C, strain ccr4, stronger effect = lower value 1.01 | locus YAL026C, strain drs2, stronger effect = lower value 0.992 | locus YAL030W, strain snc1, stronger effect = lower value 0.993 | locus YBL061C, strain skt5, stronger effect = lower value 1.01 | locus YBR009C, strain hhf1, stronger effect = lower value 0.977 | locus YBR023C, strain chs3, stronger effect = lower value 0.988 | locus YBR171W, strain sec66, stronger effect = lower value 0.978 | locus YBR231C, strain swc5, stronger effect = lower value 0.972 | locus YBR279W, strain paf1, stronger effect = lower value 0.991 | locus YCL011C, strain gbp2, stronger effect = lower value 0.971 | locus YCL016C, strain dcc1, stronger effect = lower value 0.977 | locus YCL061C, strain MRC1, stronger effect = lower value 0.978 | locus YCL069W, strain vba3, stronger effect = lower value 0.996 | locus YCR088W, strain abp1, stronger effect = lower value 0.987 | locus YDL005C, strain med2, stronger effect = lower value 0.966 | locus YDL040C, strain nat1, stronger effect = lower value 0.981 | locus YDR001C, strain nth1, stronger effect = lower value 0.964 | locus YDR069C, strain doa4, stronger effect = lower value 0.965 | locus YDR137W, strain rgp1, stronger effect = lower value 0.938 | locus YDR159W, strain sac3, stronger effect = lower value 0.949 | locus YDR195W, strain ref2 0.964 | locus YDR297W, strain sur2, stronger effect = lower value 0.967 | locus YDR334W, strain swr1, stronger effect = lower value 0.96 | locus YDR335W, strain msn5, stronger effect = lower value 0.97 | locus YDR392W, strain spt3, stronger effect = lower value 0.98 | locus YEL003W, strain gim4, stronger effect = lower value 0.976 | locus YEL037C, strain rad23, stronger effect = lower value 0.986 | locus YEL061C, strain CIN8 (second series), stronger effect = lower value 0.98 | locus YER015W, strain faa2, stronger effect = lower value 0.98 | locus YER016W, strain bim1, stronger effect = lower value 0.974 | locus YER111C, strain swi4, stronger effect = lower value 0.973 | locus YER155C, strain BEM2 (second series), stronger effect = lower value 0.975 | locus YFR010W, strain ubp6, stronger effect = lower value 0.993 | locus YGL167C, strain pmr1, stronger effect = lower value 0.975 | locus YGL173C, strain kem1, stronger effect = lower value 1 | locus YGL227W, strain vid30, stronger effect = lower value 0.986 | locus YGL240W, strain doc1, stronger effect = lower value 0.955 | locus YGL253W, strain hxk2, stronger effect = lower value 0.987 | locus YHR013C, strain ard1, stronger effect = lower value 0.967 | locus YHR027C, strain rpn1, stronger effect = lower value 0.966 | locus YHR030C, strain SLT2, stronger effect = lower value 1.02 | locus YHR079C, strain IRE1, stronger effect = lower value 1.02 | locus YHR142W, strain chs7, stronger effect = lower value 0.996 | locus YJL092W, strain hpr5, stronger effect = lower value 0.968 | locus YJL095W, strain BCK1 (second series), stronger effect = lower value 0.971 | locus YJL095W, strain BCK1, stronger effect = lower value 1.02 | locus YJL115W, strain asf1, stronger effect = lower value 0.956 | locus YJL129C, strain trk1, stronger effect = lower value 0.941 | locus YJL154C, strain vps35, stronger effect = lower value 0.974 | locus YJL164C, strain tpk1, stronger effect = lower value 0.988 | locus YJL166W, strain qcr8, stronger effect = lower value 1.01 | locus YJR066W, strain TOR1, stronger effect = lower value 0.94 | locus YKL160W, strain elf1, stronger effect = lower value 0.991 | locus YKR026C, strain gcn3, stronger effect = lower value 0.993 | locus YKR091W, strain srl3, stronger effect = lower value 0.97 | locus YLL001W, strain dnm1, stronger effect = lower value 0.972 | locus YLL026W, stronger effect = lower value 1 | locus YLL041C, strain sdh2, stronger effect = lower value 0.98 | locus YLR027C, strain aat2, stronger effect = lower value 0.976 | locus YLR113W, strain HOG1, stronger effect = lower value 1.02 | locus YLR221C, strain rsa3, stronger effect = lower value 0.988 | locus YLR258W, strain gsy2, stronger effect = lower value 0.997 | locus YLR262C, strain YPT6 (second series), stronger effect = lower value 0.975 | locus YLR320W, strain mms22, stronger effect = lower value 0.981 | locus YLR342W, strain FKS1, stronger effect = lower value 0.983 | locus YLR357W, strain rsc2, stronger effect = lower value 0.946 | locus YLR370C, strain arc18, stronger effect = lower value 0.959 | locus YLR384C, strain iki3, stronger effect = lower value 0.979 | locus YML120C, strain ndi1, stronger effect = lower value 1 | locus YMR058W, strain fet3, stronger effect = lower value 0.966 | locus YMR125W, strain sto1, stronger effect = lower value 0.987 | locus YMR129W, stronger effect = lower value 1 | locus YMR205C, strain PFK2, stronger effect = lower value 1 | locus YMR231W, strain pep5, stronger effect = lower value 0.991 | locus YNL071W, strain lat1, stronger effect = lower value 0.985 | locus YNL183C, strain NPR1, stronger effect = lower value 0.969 | locus YNL209W, strain ssb2, stronger effect = lower value 0.977 | locus YNL248C, strain rpa49, stronger effect = lower value 0.992 | locus YNL322C, strain KRE1 (second series), stronger effect = lower value 0.965 | locus YNR049C, strain mso1, stronger effect = lower value 0.964 | locus YOR001W, strain rrp6, stronger effect = lower value 0.975 | locus YOR070C, strain gyp1, stronger effect = lower value 0.977 | locus YOR080W, strain dia2, stronger effect = lower value 1 | locus YOR083W, strain WHI5, stronger effect = lower value 0.991 | locus YOR106W, strain vam3, stronger effect = lower value 0.992 | locus YOR231W, strain MKK1, stronger effect = lower value 1.04 | locus YOR265W, strain rbl2, stronger effect = lower value 0.986 | locus YOR270C, strain vph1, stronger effect = lower value 1.01 | locus YOR290C, strain snf2, stronger effect = lower value 0.965 | locus YPL051W, strain arl3, stronger effect = lower value 0.984 | locus YPL078C, strain atp4, stronger effect = lower value 0.975 | locus YPL106C, strain sse1, stronger effect = lower value 0.927 | locus YPL240C, strain hsp82, stronger effect = lower value 0.977 | locus YPL256C, strain CLN2, stronger effect = lower value 1.04
